# Laboratory results reported in PubChem BioAssay (NCATS).
# Results filed as inconclusive are left out. Where a call stands in place of a potency, no number is given. Calls of active or inactive are those of the source. Calls come from the whole dose curve; as a rule, active = well fitted curve in the direction sought with a large enough effect; inconclusive = small, poorly fitted or top-dose-only effect, or another doubt; inactive = no such curve, though single readings can be large; an effect the other way counts as inactive or inconclusive.
# Assay: qHTS of pediatric cancer cell lines to identify multiple opportunities for drug repurposing: Primary screen for MG 63 (6-TG R) cells (AID 1347105); note: nearly all actives have a fitted effect of over 50% in size
# Details: MG 63 (6-TG R) viability, CellTiter-Glo, 48 h; series mostly up to 46 µM
# Procedure, shortened: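 Plated cells (500-1,000 per well, growth media) were allowed to settle for 5 hours, treated with compound dilutions for 48 hours, then lysed with CellTiter-Glo for 15 min at room temperature before luminescence reading.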
# Potency is the fitted concentration of half-maximal effect.
Structure (SMILES),Potency,"activity change, negative = cytotoxic"
CCc1c2c(nc3ccc(O)cc13)-c1cc3c(c(=O)n1C2)COC(=O)[C@]3(O)CC,0.0187 µM (active),
CNC(=O)c1ccc(N2C(=S)N(c3cnc(C#N)c(C(F)(F)F)c3)C(=O)C23CCC3)cc1F,2.35 µM (active),
Cc1ccc(C(=O)Nc2cccc(C(F)(F)F)c2)cc1-c1ccc2nc(NCCN3CCOCC3)ncc2c1,14.8 µM (active),
CCc1cc2c(cc1N1CCC(N3CCOCC3)CC1)C(C)(C)c1[nH]c3cc(C#N)ccc3c1C2=O,inactive,
CN1CCN(c2ccc3nc(-c4c(N)c5c(F)cccc5[nH]c4=O)[nH]c3c2)CC1,inactive,
Clc1cccc(-c2nnnn2Cc2cccnc2)c1Cl,inactive,
COc1cc(C)c(Sc2cnc(NC(=O)c3ccc(CNC(C)C(C)C)cc3)s2)cc1C(=O)N1CCN(C(C)=O)CC1 (stereo unspecified),11.8 µM (active),
CN1CCN(Cc2ccc(NC(=O)Nc3ccc(Oc4cc(NC(=O)C5CC5)ncn4)cc3)cc2C(F)(F)F)CC1,1.87 µM (active),
O=C(c1cncc(Br)c1)N1CCC(N2CCCC2)CC1,inactive,
CNC(=O)c1ccccc1Nc1nc(Nc2ccc(N3CCOCC3)cc2OC)ncc1Cl,0.935 µM (active),
Nc1nc(NCCNc2ncc(-n3ccnc3)c(-c3ccc(Cl)cc3Cl)n2)ccc1[N+](=O)[O-],14.8 µM (active),
COc1ccc(CC2c3cc(OC)c(OC)cc3CC[N+]2(C)CCC(=O)OCCCCCOC(=O)CC[N+]2(C)CCc3cc(OC)c(OC)cc3C2Cc2ccc(OC)c(OC)c2)cc1OC (stereo unspecified),,0.923% [at 9.22 µM] (inactive)
O=C(O)c1ccc2c(c1)nc(Nc1cccc(Cl)c1)c1ccncc12,3.72 µM (active),
CC(C)(O)CCc1ccc(OCc2cc(-c3cccc(OC(F)F)c3)c3ncccc3c2)cc1,inactive,
Cc1cn(-c2cc(NC(=O)c3ccc(C)c(Nc4nccc(-c5cccnc5)n4)c3)cc(C(F)(F)F)c2)cn1,inactive,
C1=CCOCc2cc(ccc2OCCN2CCCC2)Nc2nccc(n2)-c2cccc(c2)OCC1,11.8 µM (active),
C=C1C(=CC=C2CCCC3(C)[C@@H]([C@H](C)C=CC=CC(O)(CC)CC)CC[C@@H]23)C[C@@H](O)C[C@@H]1O (stereo partly specified),inactive,
CC(C)(C)c1cc(C(C)(C)C)c(NC(=O)c2c[nH]c3ccccc3c2=O)cc1O,inactive,
CCS(=O)(=O)c1cccc(-c2cc(C(=O)NC3CCN(C)CC3)c(C)c3[nH]c4ncc(C)cc4c23)c1,14.8 µM (active),
C#Cc1cccc(Nc2ncnc3cc(OC)c(OCCCCCCC(=O)NO)cc23)c1,0.118 µM (active),
CC(C)c1ccc(Cn2ccc3c4c(N)nc(NC5CC5)nc4ccc32)cc1,14.8 µM (active),
Cc1ccc(S(=O)(=O)Nc2cc(Cl)ccc2C(=O)Nc2nc(-c3ccccc3)cs2)cc1,9.35 µM (active),
COc1ccc(CC2SC(=O)NC2=O)cc1C(=O)NCc1ccc(C(F)(F)F)cc1 (stereo unspecified),inactive,
CC[C@@]1(O)C(=O)OCc2c1cc1n(c2=O)Cc2cc3cc(O)ccc3nc2-1,0.0935 µM (active),
C=CC(=O)Nc1cc2c(Nc3ccc(F)c(Cl)c3)ncnc2cc1C#CC(C)(C)N1CCN(C)CC1,5.9 µM (active),
Cc1cc(N2CCOCC2)cc2[nH]c(-c3c(NC[C@@H](O)c4cccc(Cl)c4)cc[nH]c3=O)nc12,2.96 µM (active),
COc1ccc(C(=O)CC2(O)C(=O)Nc3c(Cl)ccc(Cl)c32)cc1 (stereo unspecified),3.72 µM (active),
O=C(C=Cc1cccc(S(=O)(=O)Nc2ccccc2)c1)NO,6.79 µM (active),
CC[C@H](CO)Nc1nc(NCc2ccccc2)c2ncn(C(C)C)c2n1,inactive,

# Assay: qHTS of pediatric cancer cell lines to identify multiple opportunities for drug repurposing: Primary screen for control Hh wild type fibroblast cells (AID 1347106); note: nearly all actives have a fitted effect of over 55% in size;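 for activity change, negative = cytotoxic: a drop in luminescence marks cytotoxicity and a rise apparent proliferation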
# Details: Hh wild-type fibroblast viability, CellTiter-Glo luminescence, 48 h; series mostly up to 46 µM
# Procedure, shortened: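 Viability after 48 h compound treatment at 37C, 500-1,000 cells/well, read as ATP luminescence with CellTiter-Glo. Primary screens used 11-point (MIPE, 0.78 nM-46 µM) or 8-point (NPC, 0.59 nM-46 µM) final concentrations; follow-up screens used 11-point dilutions.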
Structure (SMILES),Potency,"activity change, negative = cytotoxic"
CCN1CCN(Cc2ccc(-c3cc4c(N[C@H](C)c5ccccc5)ncnc4[nH]3)cc2)CC1,inactive,
CNC(=O)c1ccc(N2C(=S)N(c3cnc(C#N)c(C(F)(F)F)c3)C(=O)C23CCC3)cc1F,3.72 µM (active),
Cc1ccc(C(=O)Nc2cccc(C(F)(F)F)c2)cc1-c1ccc2nc(NCCN3CCOCC3)ncc2c1,14.8 µM (active),
CN1CCN(c2ccc3nc(-c4c(N)c5c(F)cccc5[nH]c4=O)[nH]c3c2)CC1,inactive,
Clc1cccc(-c2nnnn2Cc2cccnc2)c1Cl,inactive,
COc1cc(C)c(Sc2cnc(NC(=O)c3ccc(CNC(C)C(C)C)cc3)s2)cc1C(=O)N1CCN(C(C)=O)CC1 (stereo unspecified),inactive,
CN1CCN(Cc2ccc(NC(=O)Nc3ccc(Oc4cc(NC(=O)C5CC5)ncn4)cc3)cc2C(F)(F)F)CC1,8.33 µM (active),
O=C(c1cncc(Br)c1)N1CCC(N2CCCC2)CC1,inactive,
COc1ccc(CC2c3cc(OC)c(OC)cc3CC[N+]2(C)CCC(=O)OCCCCCOC(=O)CC[N+]2(C)CCc3cc(OC)c(OC)cc3C2Cc2ccc(OC)c(OC)c2)cc1OC (stereo unspecified),,-1.39% [at 9.22 µM] (inactive)
O=C(O)c1ccc2c(c1)nc(Nc1cccc(Cl)c1)c1ccncc12,inactive,
CC(C)(O)CCc1ccc(OCc2cc(-c3cccc(OC(F)F)c3)c3ncccc3c2)cc1,inactive,
C=C1C(=CC=C2CCCC3(C)[C@@H]([C@H](C)C=CC=CC(O)(CC)CC)CC[C@@H]23)C[C@@H](O)C[C@@H]1O (stereo partly specified),inactive,
CC(C)(C)c1cc(C(C)(C)C)c(NC(=O)c2c[nH]c3ccccc3c2=O)cc1O,inactive,
CC(C)c1ccc(Cn2ccc3c4c(N)nc(NC5CC5)nc4ccc32)cc1,inactive,
Cc1ccc(S(=O)(=O)Nc2cc(Cl)ccc2C(=O)Nc2nc(-c3ccccc3)cs2)cc1,inactive,
COc1ccc(CC2SC(=O)NC2=O)cc1C(=O)NCc1ccc(C(F)(F)F)cc1 (stereo unspecified),inactive,
CC[C@H](CO)Nc1nc(NCc2ccccc2)c2ncn(C(C)C)c2n1,inactive,
